Measured values from PubChem BioAssay (NCATS).
“And” between values parts separate entries of the source, which are not always exact repeats. Identical values can stand only once. Inconclusive results are not listed. The source holds several records for some structures; these can differ, active in one and inactive in another. A number with no mark means an inactive call. The source made the active and inactive calls. Calls come from the whole dose curve; as a rule, active = well fitted activation curve with a large enough effect; inconclusive = small, poorly fitted or top-dose-only effect; inactive = no such curve, though single readings can be large or run the other way. Numbered stars: 1 amine (or outer) side, 2 acyl side, 3 side chain; on linkers, the order of the positions; unused ones are H or OH. Bridge positions count the residues as written; N and C are the ends. Square brackets hold non-standard residues; d marks the D form. Peptide text beside a SMILES is read from it. * marks the point of attachment. ξ: configuration not given here. ξhTyr(3S-OH,4S-OH,3'-OSO3H) = NC(C(=O)O)[C@H](O)[C@@H](O)c1ccc(O)c(OS(=O)(=O)O)c1; Orn(4R-OH,5R-OH) = O=C([C@H](C[C@@H](O)[C@@H](O)N[*:3])N[*:1])[*:2]; X6 = CCCCCOc1ccc(-c2cc(-c3ccc(C(=O)*)cc3)no2)cc1; X7 = C[C@H]1CN([*:1])C(C(=O)[*:2])[C@H]1O; ξGln(3R-OH) = NC(=O)C[C@@H](O)C(N)C(=O)O; ξPro(4R-OH) = O=C(O)C1C[C@@H](O)CN1; ξThr(3R) = C[C@@H](O)C(N)C(=O)O

Target: Cellular tumor antigen p53 (Homo sapiens) (UniProt P04637)
Sequence (P04637 whole entry, looked up): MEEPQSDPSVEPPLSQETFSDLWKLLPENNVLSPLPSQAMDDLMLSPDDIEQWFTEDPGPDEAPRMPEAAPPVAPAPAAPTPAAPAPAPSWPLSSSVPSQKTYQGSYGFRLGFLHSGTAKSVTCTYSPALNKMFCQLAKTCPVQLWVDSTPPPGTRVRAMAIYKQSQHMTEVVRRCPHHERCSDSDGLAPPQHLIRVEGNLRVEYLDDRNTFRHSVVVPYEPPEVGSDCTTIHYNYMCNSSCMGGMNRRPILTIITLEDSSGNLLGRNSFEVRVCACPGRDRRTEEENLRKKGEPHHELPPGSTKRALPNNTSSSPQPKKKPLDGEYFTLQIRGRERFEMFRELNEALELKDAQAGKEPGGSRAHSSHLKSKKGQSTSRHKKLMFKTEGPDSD
Experiment: Primary qHTS for small molecule compounds that upregulate eGFP-tagged delta133p53alpha (in N-terminal) cells. (AID 2060322); note: nearly all actives have a fitted effect of over 75% in size;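 for activation: cells pre-induced with doxycycline then dosed without doxycycline; series mostly up to about 56 µM; 0% = DMSO vehicle and 100% = reference activator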
Conditions: NCI-H358 eGFP-delta133p53alpha fluorescence, 24 h; activation: stronger effect = higher value
From the text: Assay Development and Screening Technology
National Center for Advancing Translational Sciences (NCATS),
National Institute of Health (NIH), Rockville, Maryland
Cellular senescence (CS) is one of the hallmarks of aging and age-related diseases. Senescent cells are characterized by an irreversible growth arrest, an increase in senescence-associated beta-galactosidase (SA-beta-gal) activity and p16INK4a expression, an activation of the DNA damage response pathways, and the emergence of a senescence-associated secretory phenotype (SASP).
Delta133p53alpha, a human/primate-specific p53 protein isoform, delays or inhibits the induction of CS and SASP in various types of human cells, including progeria-derived fibroblasts, primary normal astrocytes, and CD8+ T lymphocytes. Induction of delta133p53alpha with small molecule compounds may provide therapeutic opportunities for inhibition of senescence/SASP-associated pathologies in progeria syndromes, astrocyte-mediated neuroprotection in neurodegenerative diseases, and possibly prevention and treatment of a wider range of senescence- and aging-associated diseases.
Here we report the development and validation of a cell-based quantitative high throughput screening (qHTS) assay in 1,536-well format. This qHTS assay uses the NCI-H358 cell line with doxycycline-inducible expression of enhanced green fluorescent protein (eGFP)-tagged delta133p53alpha, which allows efficient and highly quantitative measurement of the protein levels.
PROTOCOL TABLE (as described by Inglese J, Shamu CE and Guy RK. 2007)
SEQUENCE No. (e.g., 1, 2, 3, etc.); […] (e.g., Cells, Incubation, Reagent, etc.); VALUE; DESCRIPTION.
1; Cells; 4uL; 800 doxycycline treated cells / well in doxycycline-free media, 1536-well black, clear-bottom low base Aurora microplates.
2; Compounds; 23 nL; Kalypsis pin tool (Wako) equipped with 1536-well pin heads, 5-azacytidine positive control.
3; Incubation; 24 hr; 37C, 5% CO2; 95% relative humidity.
4; Aspiration; 1x; BioTek EL406 washer dispenser (Agilent).
5; Fixing; 3.5% paraformaldehyde, BioTek EL406 washer dispenser (Agilent).
6; Washing; 1x PBS; BioTek EL406 washer dispenser (Agilent).
7; Nuclei staining; 1:1000 dilution of Hoechst 33342 (Thermofisher), BioTek EL406 washer dispenser (Agilent).
8; Incubation; 20 min; in the dark at room temperature.
9; Washing; 2x, 1x PBS (ThermoFisher), BioTek EL406 washer dispenser (Agilent).
10; Reagent; 10 uL; 1x PBS per well, sealed with clear adhesive tape.
NOTES (numbers refer to sequence numbers above).
1. NCI-H358 cells expressing eGFP-tagged delta133p53alpha were grown in T75 culture flasks and treated with doxycycline for 24h, at 10 ng/ml for eGFP-D133p53a cells (N-terminal cell) and 100 ng/ml for D133p53a-eGFP cells (C-terminal cells). Cells were trypsinized, counted using a Counted 3 Automated Cell Counter (Thermo Fisher), and diluted to a concentration of 200,000 cells/ml. A Multidrop Combi Reagent Dispenser (ThermoFisher) was used to dispense 800 cells/well in […] of doxycycline-free media, into 1536-well black/clear bottom low base plates (AuroraMicroplates).
2. After plating cells, 23 nl of compound library, DMSO vehicle control or positive control (5-azacytidine) were transferred by Pin Tool (Wako). The plate map layout was the same for each plate: (column 1) non-doxycycline treated cells + DMSO vehicle control; (column 2) doxycycline treated cells + DMSO vehicle control baseline; (column 3) doxycycline treated cells + positive control 57.5 uM final concentration 5-azacytidine; (column 4) doxycycline treated cells + serial dilution of 5-azacytidine, 16-point 1:2 titration spanning 1.8 nM to […] final concentration; (columns 5-48) doxycycline treated cells + titration of library compounds.
3. Cells were incubated at 37 °C, 5 % CO2, 95% RH with breathable metal lid for 24h.
4-10. […] After two washes, 10 ul of 1X PBS (Thermo Fisher) was dispensed to each well. Clear adhesive plate seals (VWR) were applied and plates stored at 4 °C.
11. […]
Potency is the fitted concentration of half-maximal effect.

SMILES	activation	Potency
C=C(C)C1CC(O)C(C)C12CC(O)C1(C)OC1C2O (stereo not given)	19.1%	–
CC(=O)O[C@@H]1CC[C@@]2(C)[C@H](CC[C@@H]3[C@@H]2C[C@H](OC(C)=O)[C@]2(C)[C@@H](C(C)=O)CC[C@@H]32)C1	5%	–
CCN(CC)CCCC(C)Nc1nc(C)cc(Nc2ccc3nc(C)cc(N)c3c2)n1 (stereo not given)	4.87%	–
C[C@]1(CO)CCC[C@]2(C)C3=C(CCC12)COC3 (stereo not given in full)	-8.04%	–
CC1CCC2C(C(=O)O)=CC3C(O)C(C)(C)CC123 (stereo not given)	-0.763%	–
NCc1ccc(S(N)(=O)=O)cc1	-15.9%	–
CC(=O)Nc1ccc(S(=O)(=O)Nc2cc(C)on2)cc1	11.9%	–
CC1CCC2(OC1)OC1CC3C4CCC5C[C@@H](O[C@@H]6O[C@H](CO[C@@H]7OC[C@@H](O)[C@H](O)[C@H]7O)[C@H](O)[C@H](O)[C@H]6O)CC[C@]5(C)C4CC[C@]3(C)C1C2C (stereo not given in full)	8.4%	–
CC1=C2C[C@@]3(C)[C@@H](CCC[C@@H]3C)C[C@@]2(O)OC1=O	-4.46%	–
O=C(O)c1cc(N(Cc2ccc(C3CCCCC3)cc2)C(=O)c2ccc(Oc3ccccc3)cc2)ccc1O	-2.86%	–
CCCCCCCCCCCCCCCCCCN(CCCCCCCCCCCCCCCCCC)CCCN(CCO)CCO	-13.9%	–
CCCCCOc1ccc(-c2cc(-c3ccc(C(=O)N[C@H]4C[C@@H](O)[C@@H](O)NC(=O)C5[C@@H](O)[C@@H](C)CN5C(=O)C([C@H](O)CC(N)=O)NC(=O)C([C@H](O)[C@@H](O)c5ccc(O)c(OS(=O)(=O)O)c5)NC(=O)C5C[C@@H](O)CN5C(=O)C([C@@H](C)O)NC4=O)cc3)no2)cc1 (stereo partly drawn) (X6-[Orn(4R-OH,5R-OH)][ξThr(3R)][ξPro(4R-OH)][ξhTyr(3S-OH,4S-OH,3'-OSO3H)][ξGln(3R-OH)][X7]; lactam 1-C)	-0.955%	–
COc1cc(C)c(C(=O)O[C@@H]2[C@H](O)[C@@H](CO)O[C@H]2n2ccc(=O)[nH]c2=O)c(OC)c1	-5.34%	–
Cc1cc2c(cc1N1C(=O)c3cccc4c(CCCO)ccc(c34)C1=O)n(C)c(=O)n2C	5%	–
O=S(=O)(NC1CCC(c2cc(F)ccc2F)(S(=O)(=O)c2ccc(Cl)cc2)CC1)C(F)(F)F (stereo not given)	-16.2%	–
Oc1ccc(CC2NCCc3cc(O)c(O)cc32)cc1 (stereo not given)	-12.9%	–
Cc1ccc(CN2CCNCC2)cc1NC(=O)CNc1ccc(F)c(F)c1	-12.8% and -5.25%	–
CC(=O)OCC(=O)[C@@]1(OC(C)=O)[C@@H](C)C[C@H]2[C@@H]3C[C@H](F)C4=CC(=O)C=C[C@]4(C)[C@@]3(F)[C@@H](O)C[C@@]21C	5.08%	–
Cc1nc(C)c(-c2ccc(C3CCC(CC(=O)O)CC3)cc2)nc1C(N)=O (stereo not given)	-13.4%	–
C=CC1(C)CC=C2C(CCC3C(C)(C(=O)O)CCCC23C)C1 (stereo not given)	-1.53%	–

SMILES	activation	Potency
CC(C)CNCc1ccc(-c2ccccc2S(=O)(=O)N2CCCC2)cc1	11.7%	–
CC(C)c1ccccc1Cc1cc(C(=O)Nc2ccc(S(=O)(=O)c3ccccc3C(C)(C)C)cc2)c(O)c(O)c1O	-33%	–
CC(=O)OC/C(=C/C(=O)O)CC[C@@H]1C(C=O)=CC[C@@H]2C(C)(C)CCC[C@@]12C	-32.8%	–
Cc1nnc(-c2ccc3occ(-c4ccc(S(C)=O)cc4)c3c2)o1 (stereo not given)	-20.5%	–
CC[C@H](NC(=O)[C@H](C)NC)C(=O)N1C[C@@H](O)C[C@H]1Cc1c(-c2[nH]c3cc(F)ccc3c2C[C@H]2C[C@H](O)CN2C(=O)[C@H](CC)NC(=O)[C@H](C)NC)[nH]c2cc(F)ccc12	21.3%	–
Cc1cccc(C)c1NC(=O)CN1CCCC1	10%	–
Cc1c(CCOc2ccc(C(=O)O)cc2)c2cc(Cl)ccc2n1C(c1ccccc1)c1ccccc1	-25%	–
CC(C(C)N1CC(=O)NC(=O)C1)N1CC(=O)NC(=O)C1 (stereo not given)	25.1%	–
CCCN(CCc1cccs1)[C@H]1CCc2c(O)cccc2C1	5.08%	–
O=C(O)c1cc(=O)c2c(OCC(O)COc3cccc4oc(C(=O)O)cc(=O)c34)cccc2o1	19.8%	–
Cc1cn([C@@H]2C[C@@H](O)[C@H](CO)O2)c(=O)[nH]c1=O	-12.7%	–
CC1=CCC2C(C)(C)CCCC2(C)C1CC12OC1C(O)C(CO)=CC2O (stereo not given)	-16.8%	–
CS(=O)(=O)Nc1ccc([N+](=O)[O-])cc1Oc1ccccc1	-3.95% and 5.46% and -33.6%	–
C=C(C(=O)O)C1CC(OC(=O)CC(C)CC)C2(C)CCCC(=C)C2C1 (stereo not given)	-13%	–
COc1cccc(CNc2ccc(S(=O)(=O)Nc3nc4ccccc4s3)cc2)c1O	-10.5%	–
Cc1cn(-c2cc(NC(=O)c3ccc(C)c(Nc4nccc(-c5cccnc5)n4)c3)cc(C(F)(F)F)c2)cn1	12.7%	30.1 µM (active)
COc1c2c(c(CO)c3c1C(=O)OC3)OC1(C)CCC3(O)C(C)(C)OC(=O)CCC3(C)C1C2 (stereo not given)	-16%	–
O=C(O)c1cc(-c2c(-c3ccccc3)nn3ccccc23)n[nH]c1=O	-0.333%	–
Cc1onc(-c2ccccc2Cl)c1C(=O)N(C)c1ccc(Cl)cc1	-1.43%	–
